Screening results as filed in PubChem.
In the library only some 1.6% were active in any assay of this set; here they are far more common.
eIF4H inh – inhibitors of RNA binding by human eIF4H | actives 0.94% (n = 290,000) | inhibition, % at 35 µM | eIF4H fluorescence polarization binding assay;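 also: calls also rest on retests at 20 µM and on dose response follow-up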
PERK inhibitor – human PERK inhibition, primary cell-based screen | Q9NZJ5 | actives 0.17% (n = 220,000) | inhibition, % at 5.6 µM | CHO PERK-DD fusion, SEAP luminescence translation reporter;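 active = inhibition above the mean inhibition of all tested compounds plus 3 SD, set separately per screening campaign, cut at about 2.9% in these data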;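 also: PERK kinase domain activated by AP20187 dimerizer at 100 nM; 0% = DMSO with dimerizer and 100% = rapamycin at 8.4 µM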
Target sequence (Q9NZJ5 whole entry, looked up, the tested form may be a part): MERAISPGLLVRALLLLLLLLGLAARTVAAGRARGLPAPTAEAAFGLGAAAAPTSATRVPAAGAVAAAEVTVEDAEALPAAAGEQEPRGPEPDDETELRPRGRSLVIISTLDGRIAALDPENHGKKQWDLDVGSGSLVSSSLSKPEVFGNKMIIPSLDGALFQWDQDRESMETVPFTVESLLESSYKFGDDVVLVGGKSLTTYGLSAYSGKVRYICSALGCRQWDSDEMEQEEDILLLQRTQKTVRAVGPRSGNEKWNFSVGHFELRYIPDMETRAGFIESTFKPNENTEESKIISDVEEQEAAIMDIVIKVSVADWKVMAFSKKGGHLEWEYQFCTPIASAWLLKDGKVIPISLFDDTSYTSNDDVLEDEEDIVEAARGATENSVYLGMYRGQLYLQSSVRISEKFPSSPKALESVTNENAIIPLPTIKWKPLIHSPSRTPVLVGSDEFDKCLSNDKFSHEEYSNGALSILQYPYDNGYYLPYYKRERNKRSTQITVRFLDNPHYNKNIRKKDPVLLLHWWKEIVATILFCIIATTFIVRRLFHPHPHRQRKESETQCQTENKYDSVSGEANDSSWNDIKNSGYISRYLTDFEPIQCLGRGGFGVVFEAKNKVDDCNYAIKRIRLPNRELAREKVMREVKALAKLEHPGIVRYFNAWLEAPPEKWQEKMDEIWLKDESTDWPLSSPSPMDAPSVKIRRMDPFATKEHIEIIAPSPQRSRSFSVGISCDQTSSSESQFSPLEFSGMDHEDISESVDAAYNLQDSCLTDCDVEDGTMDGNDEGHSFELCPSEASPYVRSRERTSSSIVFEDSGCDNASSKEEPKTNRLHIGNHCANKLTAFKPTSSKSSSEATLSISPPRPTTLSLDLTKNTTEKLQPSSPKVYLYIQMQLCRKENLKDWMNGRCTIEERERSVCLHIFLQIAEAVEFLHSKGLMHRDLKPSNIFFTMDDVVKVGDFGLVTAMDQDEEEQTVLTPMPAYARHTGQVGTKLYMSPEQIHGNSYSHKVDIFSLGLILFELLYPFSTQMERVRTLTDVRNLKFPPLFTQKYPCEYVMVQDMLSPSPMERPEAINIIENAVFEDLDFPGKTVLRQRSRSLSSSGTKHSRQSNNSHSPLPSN
PABP polyA inh – PABP-poly(A) binding inhibition | PABP-poly(A) RNA binding, fluorescence polarization | calls only at 35 µM | actives 1% (n = 290,000) | AID 2014;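 also: calls also rest on retests at 20 µM and on dose response follow-up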
PABP1 MLLE inh – blocks PAM2 peptide binding to the PABP1 MLLE domain; P11940; GST-MLLE / FITC-PAM2 fluorescence polarization; inhibition, % at 20 µM; actives 0.36% (n = 360,000); AID 588489; in the data active = inhibition above about 35%, passing the limit was not always enough;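 also: plate controls were DMSO wells with GST-MLLE for no effect and wells lacking GST-MLLE protein for full effect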
eIF4E 4G PPI – blocks eIF4E binding to eIF4G | P63073+Q04637 | TR-FRET eIF4E-eIF4GI(517-606) binding, 2 h | actives 0.37% (n = 220,000) | inhibition, % at 21.7 µM | AID 782;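 active = inhibition above about 30%, limit read from the data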;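 also: 0% = full FRET control wells and 100% = background wells lacking eIF4GI fragment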
Active calls of the source: *. Unless noted, no rule for the calls is given here.

`FC(F)(F)c1cnc(COc2ccc(Cl)cc2Cl)c(Cl)c1` gave eIF4H inh 1, PERK inhibitor 2, PABP polyA inh inactive, PABP1 MLLE inh 5 and eIF4E 4G PPI -8.
Screening Cc1ccc(Cl)cc1NC(=O)CCC(=O)NCc1ccco1 returned eIF4H inh -7, PABP polyA inh inactive and PABP1 MLLE inh 8.
Screening COc1ccc(/C=N/N2C(=O)C3C4C=CC(CC4)C3C2=O)c(OC)c1 (centres undefined) returned eIF4H inh 81, PERK inhibitor 0, PABP polyA inh inactive, PABP1 MLLE inh 7 and eIF4E 4G PPI 13.
`Cc1[nH]nc2c1C(c1ccc(F)cc1)C(C#N)=C(N)O2` (centres undefined) gave eIF4H inh 2, PERK inhibitor 0, PABP polyA inh inactive, PABP1 MLLE inh 7 and eIF4E 4G PPI 6.
O=C(NCCCCCCNC(=O)c1cncc(O)c1)c1cncc(O)c1 was read as eIF4H inh 0, PERK inhibitor 1, PABP polyA inh inactive, PABP1 MLLE inh 1 and eIF4E 4G PPI -3.
Screening FC(F)(F)c1cc(C(F)(F)F)c2ccc(Oc3ccccc3)nc2n1 returned eIF4H inh 1, PERK inhibitor 0, PABP polyA inh inactive, PABP1 MLLE inh 1 and eIF4E 4G PPI 13.
`Cc1cc2cc(C(c3nnnn3Cc3ccco3)N3CCc4ccccc43)c(=O)[nH]c2cc1C` (centres undefined) gave eIF4H inh 26*, PERK inhibitor -1, PABP polyA inh active, PABP1 MLLE inh -4 and eIF4E 4G PPI -8.
CC(=O)c1ccc(NC(=O)CSc2nnc(NC(=O)C3CC3)s2)cc1 was read as eIF4H inh -8, PABP polyA inh inactive and PABP1 MLLE inh -1.
`O=C(N/N=C/c1cc2c(cc1[N+](=O)[O-])OCO2)c1cccnc1` gave eIF4H inh 85*, PERK inhibitor 0, PABP polyA inh active, PABP1 MLLE inh 0 and eIF4E 4G PPI 2.
Screening O=c1oc2ccc(Cl)cc2nc1/C=C(\O)c1ccco1 returned eIF4H inh 3, PERK inhibitor 0, PABP polyA inh inactive, PABP1 MLLE inh -78 and eIF4E 4G PPI -1.
O=C1CCCC2=C1C(c1ccc(O)c(O)c1)Nc1ccc3ncccc3c12 (centres undefined) was read as eIF4H inh 74*, PERK inhibitor 0, PABP polyA inh active, PABP1 MLLE inh -12 and eIF4E 4G PPI 5.
For Cc1cc(C(=O)CSc2nc(N)cc(N)n2)c(C)n1C1CC1 the results were eIF4H inh 81*, PERK inhibitor 2, PABP polyA inh inactive, PABP1 MLLE inh 1 and eIF4E 4G PPI 2.
CC1CN(c2ccc(Oc3ccccc3)cc2)c2nc3c(c(=O)n(CC(N)=O)c(=O)n3C)n2C1 (centres undefined) was read as eIF4H inh -1, PABP polyA inh inactive, PABP1 MLLE inh -1 and eIF4E 4G PPI 95*.
Screening COC(=O)[C@@H]1CCCN1C(=O)CCc1nnc(CCC2CCCCC2)o1 returned eIF4H inh 1, PERK inhibitor 0, PABP polyA inh inactive, PABP1 MLLE inh -16 and eIF4E 4G PPI -2.
O=C(CNc1ccccc1)N/N=C/c1cn(-c2ccccc2)nc1-c1ccccc1 was read as eIF4H inh active, PERK inhibitor -1, PABP polyA inh active, PABP1 MLLE inh -1 and eIF4E 4G PPI -3.
CCN1CC(=O)Nc2cc(S(=O)(=O)N3CCOCC3)ccc21 was read as eIF4H inh -5, PERK inhibitor 3.7*, PABP polyA inh inactive, PABP1 MLLE inh -2 and eIF4E 4G PPI 3.
Screening O=C1N=C2SCCN2/C1=C\c1ccccc1Cl returned eIF4H inh -8, PERK inhibitor 0, PABP polyA inh inactive, PABP1 MLLE inh 39* and eIF4E 4G PPI 3.
For Cc1c(Cl)ccc2c(C(O)CBr)cc(-c3ccccc3)nc12 (centres undefined) the results were PABP1 MLLE inh 8.
`CC1(C(=O)NS(=O)(=O)c2cccc(Cl)c2)CCN1C(=O)Cc1ccc(Cl)cc1Cl` (centres undefined) gave PABP1 MLLE inh -13.
Screening CCC(OC(=O)CC1Sc2ccccc2NC1=O)C(=O)NCC1CCCO1 (centres undefined) returned eIF4H inh 1, PERK inhibitor -1, PABP polyA inh inactive, PABP1 MLLE inh 40* and eIF4E 4G PPI -1.
Cc1cc(=O)oc(C)c1C(=O)Nc1ccc2ncccc2c1 was read as eIF4H inh 125*, PERK inhibitor 1, PABP polyA inh inactive, PABP1 MLLE inh 42 and eIF4E 4G PPI 5.
Screening CCc1ccc(/C(C)=N/NS(=O)(=O)c2ccc(OC)cc2)s1 returned eIF4H inh -5, PABP polyA inh inactive and PABP1 MLLE inh 16.
